Laboratory results from PubChem BioAssay AID493170 (National Center for Advancing Translational Sciences (NCATS), 2011).
Inconclusive results are not listed. A call without a number means that no potency is given here. Active and inactive are the calls of the source. Calls follow the shape of the dose curve; as a rule, active = well fitted inhibition curve with a large enough effect; inconclusive = small, poorly fitted or top-dose-only effect, or effect the other way; inactive = flat fitted curve, though single readings scatter.

target: Ubiquitin carboxyl-terminal hydrolase 2 (Homo sapiens) (UniProt O75604); assay: Ub-rhodamine 110 based assay for inhibitors Ubiquitin-specific Protease USP2a; conditions: USP2a Ub-rhodamine110 cleavage, fluorescence; series mostly up to 38.3 µM; also: nearly all actives have a fitted effect of over 50% in size
Summary of the method: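 5 nM USP2a preincubated with compounds for 30 min at RT in 20 mM Tris-HCl pH 8.0, 2 mM CaCl2, 2 mM beta-mercaptoethanol, 0.05% CHAPS. Cleavage of 150 nM Ub-rhodamine 110 read kinetically (Ex 485/Em 531) for 7 min.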
Potency is read from the fitted curve at half-maximal effect.

Sequence of Ubiquitin carboxyl-terminal hydrolase 2 (Homo sapiens) (O75604 whole entry, looked up): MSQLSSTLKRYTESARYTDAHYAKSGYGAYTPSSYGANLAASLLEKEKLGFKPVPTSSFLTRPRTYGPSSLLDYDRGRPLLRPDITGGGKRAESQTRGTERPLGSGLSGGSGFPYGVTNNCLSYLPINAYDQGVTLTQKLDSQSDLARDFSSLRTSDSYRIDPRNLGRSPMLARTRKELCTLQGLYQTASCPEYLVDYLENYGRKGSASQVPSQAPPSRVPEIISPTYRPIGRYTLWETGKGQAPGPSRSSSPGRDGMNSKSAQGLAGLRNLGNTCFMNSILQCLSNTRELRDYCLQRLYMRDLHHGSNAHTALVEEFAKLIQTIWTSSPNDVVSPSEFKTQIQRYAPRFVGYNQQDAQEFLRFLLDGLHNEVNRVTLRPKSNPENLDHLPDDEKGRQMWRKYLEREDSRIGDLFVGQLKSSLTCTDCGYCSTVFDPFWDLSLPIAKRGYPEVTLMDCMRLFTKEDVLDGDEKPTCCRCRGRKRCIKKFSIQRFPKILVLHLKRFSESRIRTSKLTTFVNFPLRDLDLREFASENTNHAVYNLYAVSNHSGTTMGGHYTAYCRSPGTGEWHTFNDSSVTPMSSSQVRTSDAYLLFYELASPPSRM

Row | SMILES | Potency
1 | COc1ccc(C(=O)N/C(=C\c2cccs2)C(=O)N2CCN(C)CC2)cc1OC | inactive
2 | CC1(C)CC(=O)C2=C(C1)N(Cc1ccco1)C(=O)NC2(C(F)(F)F)C(F)(F)F | inactive
3 | CN(C)c1ccc(-c2ccccc2)nn1 | inactive
4 | CCOC(=O)C(=O)Nc1nc(-c2ccc3c(c2)CCN3C(=O)C2CC2)c(C)s1 | inactive
5 | O=C1CS/C(=C/C(=O)c2ccccc2)N1 | inactive
6 | O=C(COC(=O)c1ccc(F)c(S(=O)(=O)N2CCOCC2)c1)c1ccccc1 | inactive
7 | O=C(/C=C/c1ccc(Cl)c([N+](=O)[O-])c1)Nc1ccc(N2CCCC2)cc1 | 12.6 µM (active)
8 | COc1ccc(S(=O)(=O)NCCSCc2ccco2)cc1OC | 10 µM (active)
9 | CNC(=O)NC(=O)CSc1ccc(NC(C)=O)cc1 | inactive
10 | CC(C)n1nc(C(=O)Nc2ccccc2N2CCOCC2)c2ccccc2c1=O | inactive
11 | O=C(Cc1cc(=O)[nH]c(=O)[nH]1)NCC1CCCO1 (centres undefined) | inactive
12 | COc1cccc(C(=O)NCc2ccc3[nH]c(C)cc3c2)c1 | inactive
13 | Cc1n[nH]c(C)c1S(=O)(=O)N1CCCC(C(=O)NC2CCCc3ccccc32)C1 (centres undefined) | inactive
14 | CCOc1ccc2[nH]c(=O)c(CN(Cc3cccs3)Cc3nnnn3C(C)(C)CC)cc2c1 | inactive
15 | O=C1Nc2ccc(S(=O)(=O)N3CCCCCC3)c3cccc1c23 | inactive
16 | O=C(O)c1cc(N2N=C(C(F)(F)F)/C(=C/C=C/c3ccco3)C2=O)ccc1Cl | 7.08 µM (active)
17 | C#CCOCCOCCOCCNc1nc(N2CCN(C(=O)CCCCCCCCCCNC(=O)[C@H](CCCCN)n3cc(CCO)nn3)CC2)nc(N2CCN(C(=O)CCCCCCCCCCNC(=O)[C@H](CCCCN)n3cc(C[C@@H](C)CC)nn3)CC2)n1 | inactive
18 | CN(c1ccccc1)S(=O)(=O)c1ccc(Cl)c(C(=O)NCCc2c[nH]c3ccccc23)c1 | inactive
19 | O=C(CCN1C(=O)/C(=C\c2ccco2)SC1=S)Nc1ccc(C(=O)O)c(O)c1 | 7.94 µM (active)
20 | O=C(c1ccccc1)N1CCN(C2C3CC4CC(C3)CC2C4)CC1 (centres undefined) | inactive

Row | SMILES | Potency
21 | N#CC(c1ccccc1)c1ccc(C(=O)c2ccc(F)cc2)cc1 (centres undefined) | inactive
22 | Cc1n[nH]c(C)c1S(=O)(=O)N1CCCC(C(=O)Nc2nccs2)C1 (centres undefined) | inactive
23 | Cc1cccc(C)c1-n1cccc1/C=C1\SC(=S)N(c2cccc(C(=O)O)c2)C1=O | 7.94 µM (active)
24 | COc1ccc(/C=C\C(=O)O[C@@H]2C(O)C(O[C@@H]3OC(C)[C@H](O[C@@H]4OCC(O[C@H]5O[C@H](CO)[C@@H](O)C(O)C5O)C(O)C4O)C(O)C3O)[C@H](OC(=O)[C@]34CCC(C)(C)C[C@@H]3C3=CCC5[C@@]6(C)CC(O)C(O[C@@H]7OC(CO)C(O)[C@H](O)[C@H]7O)[C@@](C)(C(=O)O)C6CC[C@@]5(C)[C@]3(CO)CC4)O[C@H]2C)cc1 (some centres undefined) | inactive
25 | CCCOc1ccc(N2C(=O)CC(NCCc3ccc(S(N)(=O)=O)cc3)C2=O)cc1 (centres undefined) | inactive
26 | Cc1cc(C)c(NC(=O)C[N+](C)(C)CC(O)COc2cccc3ccccc23)c(C)c1 (centres undefined) | inactive
27 | Cc1noc(/C=C/c2ccco2)c1S(=O)(=O)N1CCC(C(=O)N2CCc3ccccc3C2)CC1 | 7.94 µM (active)
28 | O=C(COc1ccccc1)NCc1nnc(SCC(=O)Nc2nccs2)n1-c1ccccc1 | inactive
29 | CCCn1c(C)cc(C)c(C#N)c1=O | inactive
30 | Cc1cc(NC(=O)c2cccc(S(=O)(=O)N(C)C)c2)n(-c2ccccn2)n1 | inactive
31 | COc1ccc(O)c(-c2cc(-c3ccc(F)cc3)n[nH]2)c1 | inactive
32 | NS(=O)(=O)c1ccc(N=Nc2c(O)c(C(=O)O)cc3ccccc23)cc1 | 5.62 µM (active)
33 | Cc1cccc2c1N(CCCOc1ccc(C(C)(C)C)cc1)C(=O)C2=O | inactive
34 | N#CCC(=O)Nc1ccc(C(=O)OCC(=O)NCc2ccc3c(c2)OCO3)cc1 | 10 µM (active)
35 | O=[N+]([O-])c1ccc2nc(C(O)C(O)c3nc4ccc([N+](=O)[O-])cc4[nH]3)[nH]c2c1 (centres undefined) | 11.2 µM (active)
36 | O=C(NCCC1=CCCCC1)C1CCCN(S(=O)(=O)c2cnc[nH]2)C1 (centres undefined) | inactive
37 | CC(=O)OCC(=O)Nc1ccc(Cl)cc1Cl | inactive
38 | O=C1S/C(=C\C=C\c2ccco2)C(=O)N1c1ccc(O)cc1 | 8.91 µM (active)
39 | Cc1ccc(N=C2NC(=O)/C(=C/C=C/c3ccco3)S2)cc1C | 5.01 µM (active)
